# The list is not random: actives were taken first. Their share in the collection is about 19%.
# TDP1 cell CPT: growth inhibition of DT40 Tdp1-/-;hTDP1 cells with camptothecin (screen for TDP1 inhibitors); chicken DT40 Tdp1-/-;hTDP1 cells + 20 nM CPT, ATP luminescence, 48 h; Potency, µM (titrated, usually from 46.2 µM), inactives show at the highest dose activity change, negative = growth inhibition, actives largely listed as inhibitors; hit rate 12% among 420,000; AID 686979; note: potency is the fitted concentration of half-maximal effect; % is set by controls: 0 for no effect and ±100 for the full control effect; nearly all actives have a fitted effect of over 55% in size
#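 Chicken DT40 Tdp1-/- cells stably complemented with human TDP1 were seeded at 400 cells/well in medium containing 20 nM camptothecin, exposed to pin-transferred compounds, and grown at 37 °C for at least 48 hr. Viability was read as ATP luminescence.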
# HepG2 tox: HepG2 cytotoxicity, counter-screen for TGF-b inhibitors | HepG2 CAGA-GFP viability, ATP luminescence, 18 h | Potency, µM (top dose mostly 46.1 µM), for inactives: top-dose activity change, negative = cytotoxicity, actives largely listed as cytotoxic | hit rate 0.76% among 410,000 | AID 588856; note: potency is the fitted concentration of half-maximal effect
#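 CellTiter-Glo luminescence gave cytotoxicity after 18 hours at 37 degrees C. The cells were HepG2 CAGA-GFP in 1% FBS DMEM, stimulated with 500 pg/mL TGF-beta after compound addition. %Activity was normalised to no-cell wells (complete cell-killing) and DMSO (no toxicity), and curves were fitted and classified.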
# IL-1B inflam inh: inflammasome signaling inhibition, IL-1 beta readout; activity change, % at 57.5 µM; hit rate 4.7% among 360,000; THP-1 LPS/ATP IL-1B secretion, AlphaLISA, 16 h; hits give low values; in the data active = activity change below about -50%; inconclusive = mostly about -30% to -49%; note: % is set by controls: 0 for no effect and ±100 for the full control effect
#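 Secreted IL-1B measured by AlphaLISA bead assay after 16 h compound exposure of THP-1 cells; compounds (final up to 57.5 uM) added 1 h before LPS (250 ng/mL) and ATP (1.25 mM) stimulation; lower signal means less secretion.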
# TGFb inhibitor: TGF-b pathway inhibition; HepG2 CAGA-GFP TGF-b/SMAD3 reporter, GFP fluorescence, 18 h; TGF-beta stimulated, 500 pg/mL final; Potency, µM (series often up to 46.1 µM), for the others: at the top dose activity, negative = inhibition, most hits filed as inhibitors; hit rate 1.2% among 410,000; note: potency is the fitted concentration of half-maximal effect; % is set by controls: 0 for no effect and ±100 for the full control effect; nearly all actives have a fitted effect of over 65% in size
#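 Inhibition was scored as loss of TGF-beta-induced (500 pg/mL final, 18 hours, 37 degrees C) GFP in HEPG2 cells carrying a CAGA-GFP reporter, in DMEM with 1% FBS. Well GFP was summed per cell; Activity was normalised to unstimulated and stimulated DMSO wells, then concentration-response fitting.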
# TDP1 cell noCPT: qHTS for Inhibitors of human tyrosyl-DNA phosphodiesterase 1 (TDP1): qHTS in cells in absence of CPT. DT40 Tdp1-/- hTDP1 cells, no CPT, ATP luminescence, 48 h. Potency, µM (doses to about 46.2 µM), without a hit: at the top dose activity change, negative = growth inhibition, most hits filed as inhibitors. hit rate 15% among 420,000. AID 686978, 2013; note: potency is the fitted concentration of half-maximal effect; % is set by controls: 0 for no effect and ±100 for the full control effect; nearly all actives have a fitted effect of over 55% in size
#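 Growth of hTDP1-complemented DT40 Tdp1-knockout cells is measured by ATP luminescence after at least 48 hr compound exposure at 37 °C, with DMSO substituting for the 20 nM CPT used in the parallel screen.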
# S-ASM inh: blocks human secretory acid sphingomyelinase; P17405; placental ASM, HMU-PC fluorogenic substrate, 60 min; Potency, µM (top dose mostly 57.5 µM), for inactives: at the highest dose activity change, negative = inhibition, most hits filed as inhibitors; hit rate 0.006% among 340,000; AID 504937; note: potency is the fitted concentration of half-maximal effect
# Target sequence (P17405 47-631 limits assumed): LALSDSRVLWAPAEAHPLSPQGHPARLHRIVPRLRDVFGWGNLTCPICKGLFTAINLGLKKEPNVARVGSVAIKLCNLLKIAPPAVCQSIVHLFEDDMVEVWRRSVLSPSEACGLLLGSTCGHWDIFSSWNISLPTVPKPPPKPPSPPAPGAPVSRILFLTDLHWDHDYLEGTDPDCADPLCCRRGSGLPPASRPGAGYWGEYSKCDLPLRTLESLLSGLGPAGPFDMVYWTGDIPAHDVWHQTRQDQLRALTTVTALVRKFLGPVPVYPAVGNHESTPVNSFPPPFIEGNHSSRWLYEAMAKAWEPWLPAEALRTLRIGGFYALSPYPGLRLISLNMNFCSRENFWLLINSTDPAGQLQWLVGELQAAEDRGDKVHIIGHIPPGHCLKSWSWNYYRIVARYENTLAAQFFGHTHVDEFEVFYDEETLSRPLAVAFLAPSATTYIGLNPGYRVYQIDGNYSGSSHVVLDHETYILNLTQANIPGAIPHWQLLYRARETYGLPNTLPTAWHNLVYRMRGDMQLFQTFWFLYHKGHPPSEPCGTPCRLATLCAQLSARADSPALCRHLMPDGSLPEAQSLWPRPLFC
#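 qHTS format. ASM enzyme prepared from human placenta hydrolyses the fluorogenic substrate HMU-PC0 (9 uM final) over 60 min at 37 °C after a 10 min compound preincubation.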
# * = called active by the depositor; ? = inconclusive; . = no result given; ! = repeats disagree; [ ] = dose if it differs, or a comment. Unless noted, calls come from the whole dose curve; as a rule, active = well fitted curve in the direction sought with a large enough effect; inconclusive = small, poorly fitted or top-dose-only effect, or another doubt; inactive = no such curve, though single readings can be large; an effect the other way counts as inactive or inconclusive.
SMILES,TDP1 cell CPT,HepG2 tox,IL-1B inflam inh,TGFb inhibitor,TDP1 cell noCPT,S-ASM inh
Clc1ccc(CSc2nnc(-c3c[nH]c4ccccc34)o2)cc1,?,-69%,3,16µM*,?,-17%
CC(OC(=O)c1cccc(-n2cnnn2)c1)C(=O)NCc1ccccc1 (stereo unspecified),26%,1%,11,15%,3%,-5%
C/C(=N\NC(=S)NC(C)C)c1cccc([N+](=O)[O-])c1,0.92µM*,-17%,-7,?,0.92µM*,.
COc1ccc(-c2ccc(C(=O)NCC3CC3)c3occc23)c(C)c1,21µM*,-22%,?,-24%,?,.
O=C(CSc1nnnn1-c1ccccc1)Nc1ccc(Cl)cc1,-7%,7%,-17,10%,-23%,1%
CCc1ccc2c(c1)c(=O)c(S(=O)(=O)c1ccc(F)cc1)cn2CC(=O)Nc1ccccc1OC,5%,4%,.,?,-20%,.
Cc1c(C(=O)N(Cc2ccc(N(C)C)cc2)CC2CCCO2)oc2ccc(Br)cc12 (stereo unspecified),?,-41%,.,?,?,.
Cc1nc2c(C(=O)N3CCN(C)CC3)cnn2c(C)c1Cc1ccc(Cl)cc1,-19%,1%,-7,-12%,-9%,6%
CCCCN(c1ccccc1)c1ncnc2c1cnn2-c1cccc(C)c1,-22%,2%,.,-23%,-12%,.
O=C(Nc1cccc(NC(=O)c2ccccc2Cl)c1)c1cccc(Br)c1,?,-25%,.,1%,?,.
Cn1c(=O)n(C)c2cc(NC(=O)CCc3ccccc3)c(Br)cc21,?,-15%,0,1%,-18%,-2%
Cc1ccc(Cn2ccsc2=NC(=O)CCl)cc1,12µM*,-113%,-100*,?,5.8µM*,-3%
C/C(=N\N=C1\NC(=O)CS1)c1cccs1,-1%,-24%,-7,-25%,-9%,-3%
Cc1ccc(Cn2c(=O)n(-c3cc(C)cc(C)c3)c(=O)c3oc4ccccc4c32)cc1,?,-5%,.,1%,23µM*,.
Cn1nc(CC(=O)NC2CCCCCCCCCCC2)c2ccccc2c1=O,18µM*,-11%,18,-23%,18µM*,-5%
Cc1cccc(NC(=O)Nc2cccs2)c1C,26µM*,-4%,.,.,?,.
COc1ccccc1C1CN(Cc2cccc(C)n2)Cc2ccccc2O1 (stereo unspecified),-30%[9.04 µM],.,.,.,16µM*,.
COC(=O)c1cnc(SCc2ccc(C)cc2)n1C,7%,4%,-5,4%,?,0%
COc1ccc2nc(N(CCN(C)C)C(=O)c3ccc4ncsc4c3)sc2c1,-2%,4%,18,2%,-19%,.
COc1ccc(/C=N/NC(=O)c2ccoc2C)cc1COc1c(C)cccc1C,12µM*,-36%,6,-16%,15µM*,-15%
Cc1cccc(N2CCN(C(=O)c3ccc(Cl)c(S(=O)(=O)N4CCc5ccccc5C4)c3)CC2)c1C,?,-1%,-10,-21%,15µM*,-3%
CCN(CC(=O)Nc1ccccc1OC)CC(=O)Nc1ccccc1-c1ccccc1,7.3µM*,3%,27,?,9.2µM*,-1%

# High-throughput results from PubChem BioAssay.
